Measurements taken from PubChem BioAssay (NCI).
The panel holds about 79,000 compounds, 15% with a hit somewhere; the sample as a whole holds those more often. Calls of active or inactive are those of the source. Cut-off read from the data, not from the text of the source: active = growth inhibition above about 70%; inactive = the rest.

Legend:
[1] = NCI Yeast Anticancer Drug Screen. Data for the rad50 strain (AID 155);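 note: 0% = growth of vehicle-only cultures of the same strain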; settings: S. cerevisiae rad50 strain growth inhibition; at 50.0 µM; hits give high values
Method in brief: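 A DNA repair-deficient yeast mutant serves as the test organism; compound-induced growth inhibition is calculated against vehicle-treated cells.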

[2] = NCI Yeast Anticancer Drug Screen. Data for the sgs1 mgt1 strain (AID 161);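 note: 0% = growth of cultures given vehicle only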; settings: S. cerevisiae sgs1 mgt1 strain, at 50.0 µM, hits give high values
Method in brief: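 Mutant yeast exposed to compound; growth scored against vehicle-only wells.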

[3] = NCI Yeast Anticancer Drug Screen. Data for the cln2 rad14 strain (AID 165);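 note: 0% = growth equal to vehicle treated cultures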; settings: S. cerevisiae cln2 rad14 strain, at 50.0 µM, hits give high values
Method in brief: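 cln2 rad14 yeast strain; compound exposure; growth inhibition read vs vehicle controls.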

[4] = NCI Yeast Anticancer Drug Screen. Data for the bub3 strain (AID 167); settings: S. cerevisiae bub3 mutant strain, at 50.0 µM, hits give high values
Method in brief: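 Inhibition values come from growth of compound-treated mutant yeast normalised to vehicle-treated controls.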

[5] = NCI Yeast Anticancer Drug Screen. Data for the mlh1 rad18 strain (AID 175); settings: S. cerevisiae mlh1 rad18 strain growth inhibition; at 50.0 µM; hits give high values
Method in brief: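 Yeast w/ defined DNA-repair lesions; compound exposure; growth vs vehicle controls → % inhibition.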

[6] = NCI Yeast Anticancer Drug Screen. Data for the mec2-1 strain (AID 157); settings: S. cerevisiae mec2-1 strain, at 50.0 µM, hits give high values
Method in brief: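 Yeast mec2-1 mutant treated with compound. Readout: growth inhibition vs vehicle controls.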

Measured: growth inhibition

NC(N)=Nc1nn[nH]n1
inactive: [1] 3.25% | [2] -13.7% | [3] -0.85% | [4] 0.35% | [5] -5.6%

CCOP(=O)(OCC)/C(C#N)=C/c1ccccc1
inactive: [6] -23.1% | [2] -8.95% | [3] -33.8% | [4] -11.3% | [5] 19.6%

CC(=O)Nc1ccc([As](=O)(O)O)cc1[N+](=O)[O-]
inactive: [1] 0.85% | [2] 0.1% | [3] -3.35% | [4] 23.2% | [5] 15.5%

O=NN1CCN(N=O)CC1
inactive: [1] 4.9% | [2] 6.3% | [3] 8.95% | [5] 28.1%

NCc1c[nH]c2ccccc12
inactive: [6] 4.8% | [2] -22.7% | [3] -12.8% | [4] -16.5% | [5] -9.7%

CC1=C(C)C(=O)O[C@@H]([C@](C)(O)[C@]2(O)CC[C@@]3(O)[C@@H]4C[C@H](O)[C@]5(O)[C@@H](O)C=CC(=O)[C@]5(C)[C@H]4CC[C@]23C)C1
inactive: [6] 11.2% | [2] 7.1% | [3] 23.2% | [4] 9.5% | [5] -52.8%

COc1cc2c(cc1O)CCN[C@H]2C
inactive: [6] -25.8% | [2] -0.95% | [3] -4.1% | [4] 3.55% | [5] -1.45%

CC1=CC(=Nc2ccc(N(CCCl)CCCl)cc2)C=CC1=O
inactive: [6] 33.2% | [2] -28.4% | [3] 14.2% | [4] -7.9% | [5] 5.35%

O=C(O)CP(=S)(S)c1ccccc1 (centres undefined)
inactive: [6] -32.9% | [2] -26.4% | [3] 2.4% | [5] -39.5%

Cc1ccc(N2C(=O)C3C(C2=O)C2(Cl)C(Cl)=C(Cl)C3(Cl)C2(Cl)Cl)cc1Cl (centres undefined)
inactive: [6] 3.25% | [2] -1.1% | [3] -36.1% | [4] 2.65% | [5] 9.5%

Nc1ccc([N+](=O)[O-])cc1N
inactive: [6] -14.7% | [2] -12.8% | [3] -36.9% | [4] -17.4% | [5] 10.2%

[Br][Sn]([Br])([CH2][Sn]([Br])([c]1ccccc1)[c]1ccccc1)[c]1ccccc1
active: [5] 81.7%

Cn1cnc([N+](=O)[O-])c1[Se]c1nc(N)nc2nc[nH]c12
inactive: [6] -12% | [3] 15.2% | [4] -7.65% | [5] -17.9%

[CH3][Sb]([CH3])([CH3])([I])[I]
inactive: [6] -14.1% | [2] 0.15% | [3] -12.7% | [4] -0.2% | [5] 1.25%

NC(=O)NC(O)C(Cl)(Cl)Cl (centres undefined)
inactive: [6] -33.9% | [2] -24.9% | [3] -42% | [4] -32.6% | [5] -29.4%

CCC[CH2][Sn]([Br])([c]1ccccc1)[c]1ccccc1
active: [6] 99% | [2] 99.4% | [3] 99.1% | [4] 99% | [5] 98.9%

CCCCCCCCCNP(=O)(OCc1ccccc1)N(CCCl)CCCl (centres undefined)
inactive: [6] 37.2% | [2] 40.2% | [3] 34.8% | [4] -0.4% | [5] 26.4%

CN1C2CCC1C(O)C(c1ccccc1)C2 (centres undefined)
inactive: [6] 9.25% | [2] -0.05% | [3] -11.8% | [4] 0.45% | [5] -0.6%

O=C1NC(=O)C2(CCOCC2)C(=O)N1
inactive: [6] 3.3% | [2] -19.1% | [3] -18.4% | [4] -17.5% | [5] 0.15%

OCCC[n+]1cccc2ccccc21
inactive: [6] 9.25% | [2] 1.1% | [3] -41.6% | [4] 0.95% | [5] -1.7%

S=P12OCCC(CO1)O2 (centres undefined)
inactive: [6] -9.35% | [2] 3.85% | [3] -23.8% | [4] -8.15% | [5] -3.15%

O=C1OC(Br)c2ccccc21 (centres undefined)
inactive: [6] -27.7% | [2] -8% | [3] 7% | [4] -20.1% | [5] -7.65%

Cc1ccc(N=C2OP(=O)(Nc3ccc(C)cc3)Oc3ccccc32)cc1 (centres undefined)
inactive: [6] -44.8% | [2] -23.6% | [3] 0.3% | [4] -6% | [5] -19.9%

CCOc1ccc(/C=C/c2cc(OC)c(OC)c(OC)c2)cc1
inactive: [6] -21.7% | [2] -23.8% | [3] -10.3% | [4] -8.6% | [5] -34.2%

[N-]=[N+]=C1C(=O)C2CC3CC1CC2C3 (centres undefined)
inactive: [6] 12.7% | [2] -9.35% | [3] 8.55% | [5] 1.5%

Cc1ccc(C(O)(c2ccc(C)cc2)c2ccccn2)cc1
inactive: [6] 16.9% | [2] -7% | [3] -13.8% | [4] 9.45% | [5] -35%

CC1(c2ccccc2)CC12C(=O)NC(=O)NC2=O (centres undefined)
inactive: [6] -22.6% | [2] -18.9% | [3] -8.75% | [4] -27.7% | [5] -20.9%

C#CC1(OC(C)=O)CCC2C3CCC4=CC(=O)CCC4(C)C3CCC21C (centres undefined)
inactive: [6] 6.1% | [2] 4.4% | [3] -11.2% | [4] -8.8% | [5] 19.7%

C/C(CC(C)(C)N1CC1)=N\N
inactive: [6] -12.8% | [2] -7.75% | [3] -20.1% | [4] -7.95% | [5] -8.95%

CC[C@@]1(O)C(=O)OCc2c1cc1n(c2=O)Cc2cc3cc(OC)ccc3nc2-1
active: [2] 86.7% | [3] 80.7% | [4] 83.6%

O=C(O)C(O)(Cl)c1cccs1 (centres undefined)
inactive: [6] -3.35% | [2] -4.8% | [3] -16.6% | [4] -7.15% | [5] 14.8%

Cc1cccc(Cl)c1OP(=O)(Oc1c(C)cccc1Cl)Oc1c(C)cccc1Cl
inactive: [6] -7.8% | [2] -19.3% | [3] -19.3% | [4] 2.25% | [5] -51.4%

CN1CCC(O)(c2ccc(Br)cc2)C(C(=O)c2ccc(Br)cc2)C1 (centres undefined)
inactive: [6] 12.3% | [3] -2.65% | [4] 0.35% | [5] 34.8%
active: [2] 99%

C1C[OH+]CC[OH+]CC[OH+]CC[OH+]CC[OH+]1.[Cl-].[V]
inactive: [6] -6.25% | [2] -1.95% | [3] -10.8% | [4] -12% | [5] -1%

CCOC(=O)C12CCC(=O)C=C1CN(C)CC2 (centres undefined)
inactive: [6] 0.1% | [2] -3.3% | [3] -17.1% | [4] -13.2% | [5] 0.8%

O=C1OC(=O)C2CC3C(CC12)C1(Cl)C(Cl)=C(Cl)C3(Cl)C1(Cl)Cl (centres undefined)
inactive: [6] -28.2% | [2] -13.1% | [3] -5.4% | [4] -17.4% | [5] 3%

O=C1NC(=O)C(Cc2cccc(OCc3ccccc3)c2)C(=O)N1
inactive: [6] 2.2% | [2] -1.65% | [3] 5.1% | [4] 0.1% | [5] -52%

CNC1=C(N2CC2)C(=O)C(NC)=C(N2CC2)C1=O
inactive: [6] 28.3% | [2] 17.9% | [3] 10.8% | [4] 13.8% | [5] 36.4%

CN1C2CCC1C(Br)C(=O)C2 (centres undefined)
inactive: [5] -51.2%

CN(C)C(=O)Oc1cc(O)cc([N+](=O)[O-])c1
inactive: [6] -11.1% | [2] -10.8% | [3] -6.35% | [4] 24.1% | [5] -28.1%

Nc1cc([N+](=O)[O-])cc([N+](=O)[O-])c1
inactive: [6] -9.3% | [2] 30.1% | [3] 4.9% | [4] 2.5% | [5] 41.3%

O=S(OO)c1cc(Cl)c(O)c(Cl)c1 (centres undefined)
inactive: [6] -24.1% | [2] -1.55% | [3] 7.55% | [4] -10.7% | [5] 3.4%

Cc1ccc(NN=O)nc1
inactive: [6] 3.15% | [3] 15.2% | [4] -10.6% | [5] -13.8%

CC[O-].CC[O-].O=C([CH-]C(=O)c1ccccc1)c1ccccc1.O=C([CH-]C(=O)c1ccccc1)c1ccccc1.[Ti+4]
inactive: [6] 30.9% | [2] 29.1% | [4] 52.7% | [5] 26.1%
